Screens deposited in PubChem by National Center for Advancing Translational Sciences (NCATS).
An excerpt weighted towards active compounds, which were near 2.4% of everything screened.
Pol eta inh – inhibitors of human DNA polymerase eta; 390,000 tested, 1.2% active; recombinant Pol eta, fluorescent DNA replication assay; Potency, µM (doses to about 114 µM), hits mostly inhibitors
Target sequence (Q9Y253 whole entry, looked up): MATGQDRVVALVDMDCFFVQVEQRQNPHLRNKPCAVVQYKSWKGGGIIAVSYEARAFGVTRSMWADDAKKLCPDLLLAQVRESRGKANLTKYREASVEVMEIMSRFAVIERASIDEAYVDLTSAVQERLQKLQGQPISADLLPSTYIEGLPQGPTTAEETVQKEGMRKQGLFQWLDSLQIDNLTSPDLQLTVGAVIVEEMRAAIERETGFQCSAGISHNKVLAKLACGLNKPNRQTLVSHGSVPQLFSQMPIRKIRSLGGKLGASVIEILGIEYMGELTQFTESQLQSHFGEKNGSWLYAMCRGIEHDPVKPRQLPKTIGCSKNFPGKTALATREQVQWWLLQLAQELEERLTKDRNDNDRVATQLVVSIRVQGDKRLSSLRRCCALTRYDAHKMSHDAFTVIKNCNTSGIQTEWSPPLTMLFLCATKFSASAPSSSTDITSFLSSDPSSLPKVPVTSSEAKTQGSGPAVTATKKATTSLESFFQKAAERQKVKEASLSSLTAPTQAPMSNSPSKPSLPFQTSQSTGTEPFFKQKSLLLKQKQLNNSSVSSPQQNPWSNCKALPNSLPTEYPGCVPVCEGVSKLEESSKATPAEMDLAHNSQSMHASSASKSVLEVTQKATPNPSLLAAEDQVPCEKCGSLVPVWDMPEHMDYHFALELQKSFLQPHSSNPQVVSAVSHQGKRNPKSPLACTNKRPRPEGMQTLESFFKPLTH
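Pol eta (10 nM) was preincubated with compounds for 15 min at room temperature, after which fluorescent replication substrate (50 nM final) was added to start the reaction. Fluorescence was read kinetically at 0 and 10 min.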
POLB inh – DNA polymerase beta (human) inhibition; 340,000 tested, 1.3% active; Potency, µM (top dose mostly 114 µM), actives largely listed as inhibitors; Pol beta primer extension/strand displacement, fluorescence kinetic; P06746
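Pol beta (10 nM) was preincubated with compound for 15 min at room temperature. The reaction was then started with 50 nM substrate and read immediately and after a further 10 min at room temperature.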
Pol kappa inh – DNA polymerase kappa (human) inhibition. AID 588579. purified Pol kappa, fluorescent DNA synthesis assay, 10 min. Potency, µM (top dose mostly 107 µM), actives largely listed as inhibitors. 400,000 tested, 0.53% active
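50 nM final substrate added after 15 min RT preincubation of 10 nM Pol kappa with compound; fluorescence read at 0 and 10 min.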
TDP1 inh – TDP1 (human) enzyme inhibition; Q9NUW8; recombinant TDP1, AlphaScreen DNA substrate cleavage; Potency, µM (highest dose often 130 µM), hits mostly inhibitors; 350,000 tested, 0.28% active; AID 485290; also: nearly all actives have a fitted effect of over 40% in size
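Recombinant E. coli-expressed Tdp1 (1 nM) preincubated with compound 15 min at RT, then 5'-biotin/3'-phosphotyrosine-FITC DNA substrate (15 nM) added for 5 min. AlphaScreen beads (10 ug/ml) added, 10 min RT; tyrosine-FITC cleavage read as signal loss.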
Pol iota inh – inhibitors of human DNA polymerase iota; Q9UNA4; Pol iota fluorescent replication assay, 10 min; Potency, µM (titrated, usually from 115 µM), most hits filed as inhibitors; 390,000 tested, 1% active
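Pol iota at 10 nM preincubated 15 min with compounds at room temperature; reaction started with fluorescent substrate, 50 nM final. Fluorescence read kinetically at 0 and 10 min; buffer-only wells as negative control.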
Of the large screens only hits and unclear results are named; the others gave an inactive call; ! = repeats disagree. Calls follow the shape of the dose curve; as a rule, active = well fitted curve in the direction sought with a large enough effect; inconclusive = small, poorly fitted or top-dose-only effect, or another doubt; inactive = no such curve, though single readings can be large; an effect the other way counts as inactive or inconclusive.

COc1ccc2cc3c(N)c(C(=O)NCc4ccco4)sc3nc2c1	Pol eta inh inconclusive, Pol kappa inh inconclusive, Pol iota inh inconclusive
Cc1ccc(-c2nc3c(c(SCc4ccc(Br)cc4)n2)Cc2c(CO)cnc(C)c2O3)cc1	none
O=C(CSc1nnc(-c2ccccc2)o1)c1nnc(-c2ccccc2)o1	Pol eta inh 20µM
NC1=C(Br)C(=O)c2ncccc2C1=O	Pol eta inh 18µM, Pol iota inh 11µM (no result: POLB inh, TDP1 inh)
CCOC(=O)Cc1cc(=O)n(-c2nc3ccccc3s2)[nH]1	Pol eta inh inconclusive, POLB inh 44.7µM, Pol kappa inh 79.4µM, Pol iota inh 89.1µM
Cc1ccccc1Nc1cc(C(=O)NC2CCCC2)c2ccccc2n1	none
CSc1nsc(/C=C/Nc2ccc(O)cc2C)c1C#N	Pol iota inh 25.1µM
Cc1cc(C)c2c(c1)c(C)cc1nnc(SCC(=O)c3ccccc3)n12	none
CCc1cc(CNC(=O)c2ccc(OC3CCN(CCc4ccccc4)CC3)cc2)on1	POLB inh inconclusive, TDP1 inh 14.1µM, Pol iota inh inconclusive
O=C(c1ccco1)N1CCN(C(=O)c2ccc(-c3ccc([N+](=O)[O-])cc3)o2)CC1	Pol eta inh 22µM, Pol kappa inh 28µM, TDP1 inh 35µM, Pol iota inh 18µM (no result: POLB inh)
O=c1ccc2c(o1)/C(=C/C=C(Cl)Cl)CCC2	POLB inh 28µM, Pol iota inh inconclusive
O=C(/C=C/c1ccco1)N1CCN(S(=O)(=O)c2cccs2)CC1	Pol eta inh inconclusive, POLB inh 50µM, Pol iota inh 40µM
CCOC(=O)c1cc(S(=O)(=O)N2CCN(c3ccc(F)cc3)CC2)[nH]n1	none
Nc1cc2sc(-c3ccc(C(=O)O)cc3)nc2cc1Cl	Pol eta inh 32µM, POLB inh inconclusive, Pol iota inh inconclusive (no result: TDP1 inh)
COc1cccc(-c2nc3c(c(SCC(=O)N4CCOCC4)n2)Cc2c(CO)cnc(C)c2O3)c1	Pol iota inh 79µM
CCN(c1ccc(OC)cc1)S(=O)(=O)c1ccc2[nH]c3c(c2c1)CCCCC3	Pol iota inh 79.4µM
Cc1cc(C)c(S(=O)(=O)NCC(c2cccs2)S(=O)(=O)c2ccccc2)c(C)c1 (centres undefined)	none
CCN(CC)S(=O)(=O)c1cc(NC(=O)c2ccc3c(c2)NC(=O)C(C)S3)ccc1C (centres undefined)	Pol eta inh 56µM (no result: POLB inh)
CC(C)c1cnc2c(c1SCC(=O)c1ccc(Cl)cc1)c(=O)n(C)c(=O)n2C	none
C/C=C1/C(=O)C[C@@H]2[C@H]3CCC4=CC(=O)CC[C@]4(C)[C@@H]3CC[C@]12C	none (no result: Pol eta inh, POLB inh, Pol iota inh)
Cc1ccc(S(=O)(=O)c2c(C)cc(C)nc2Cl)c(C)c1	none
CN(C)c1ccc(/C=C/C(=O)c2cccc(Br)c2)cc1	POLB inh inconclusive, Pol kappa inh inconclusive, Pol iota inh 79µM (no result: TDP1 inh)
CNc1ccc(Br)cc(C(=O)/C=C/c2ccc(Cl)cc2Cl)c1=O	Pol eta inh 50.1µM, POLB inh 31.6µM, Pol iota inh inconclusive
NS(=O)(=O)c1ccc(N=C2C(=O)Nc3ccccc32)cc1	none
CCOc1ccc(NC(=O)Cc2ccc(NC(=O)N3CCCCc4ccccc43)cc2)cc1	none
CC(=O)NS(=O)(=O)c1ccc(NC(=O)/C=C/c2ccco2)cc1	POLB inh inconclusive
Cc1ccc(C)c(NC(=O)Cn2nnc(C(=O)NCc3ccccc3Cl)c2N)c1	POLB inh 35.5µM, Pol iota inh inconclusive
Cc1nn(CCC(=O)NCc2cccc(Br)c2)c(=O)c2nn(-c3ccccc3)c(C)c12	none
CN(C)/[N+]([O-])=N\Oc1cc(OC(=O)c2ccc(N)cc2)c([N+](=O)[O-])cc1[N+](=O)[O-]	Pol iota inh inconclusive (no result: Pol eta inh, POLB inh, TDP1 inh)
CCc1ccc(NC(=O)C2CCN(S(=O)(=O)c3ccc4c(c3)NC(=O)C(C)S4)CC2)cc1 (centres undefined)	POLB inh inconclusive, Pol iota inh 79µM
CC(C)CNC(=O)C1Nc2ccc(C(F)(F)F)cc2C2C=CCC12 (centres undefined)	none (no result: POLB inh, TDP1 inh)
CC1(C)OC(=O)C=C[C@@]2(C)C1C[C@@H](O)[C@]1(C)C2CC[C@@]2(C)C(c3ccoc3)OC(=O)[C@H]3O[C@]321 (some centres undefined)	none (no result: Pol eta inh, POLB inh, Pol kappa inh, Pol iota inh)
CCCN1CNc2c(c(=O)[nH]c(=S)n2CCc2cccc(OC)c2OC)C1	none (no result: Pol eta inh, POLB inh)
O=[N+]([O-])c1ccc(NN=Cc2ccco2)nc1	Pol eta inh 50µM, Pol kappa inh inconclusive, Pol iota inh 45µM (no result: POLB inh, TDP1 inh)
CS(=O)(=O)c1ccc(C(=O)OCC(=O)NCc2cccs2)cc1[N+](=O)[O-]	Pol eta inh 45µM, Pol iota inh inconclusive (no result: POLB inh)
CC(C)c1ccc(NC(=O)C2C3C=CC(CC3)C2C(=O)O)cc1 (centres undefined)	none (no result: POLB inh, TDP1 inh)
COC(=O)C1=C(C(=O)OC)[C@@H]2N(Cc3ccccc3)c3ccccc3[C@@]23C[C@@H](C(=O)OC)N(S(=O)(=O)c2ccc(C#N)cc2)C3=N1	none (no result: Pol eta inh, POLB inh, Pol kappa inh, Pol iota inh)
COC(CNC(=O)c1cccnc1)OC	none
COc1cc(/C=N\NC(=O)c2ccc(C)nc2)ccc1OC(=O)c1ccc2c(c1)OCO2	Pol eta inh inconclusive, POLB inh 20µM
N#Cc1ccc(CSc2nnc(NC(=O)C3CC(=O)N(c4ccc5c(c4)OCCO5)C3)s2)cc1 (centres undefined)	POLB inh 8.9µM
O=C(NCCc1ccccc1)c1ccc2c(c1)N(Cc1ccc(Cl)cc1)C(=O)c1ccccc1S2(=O)=O	none
Cc1cccc(C)c1OCc1cn(CC(=O)c2ccc(O)cc2)nn1	Pol iota inh 7.9µM (no result: POLB inh, TDP1 inh)
COc1cccc(CNC(=O)c2ccc(CSc3nc4ccncc4n3Cc3cccc(C)c3)cc2)c1	none
CN1C/C(=C/c2ccccc2[N+](=O)[O-])C(=O)/C(=C\c2ccccc2[N+](=O)[O-])C1	Pol eta inh inconclusive, Pol kappa inh inconclusive, Pol iota inh 89.1µM (no result: POLB inh, TDP1 inh)
Cc1cc(O)c(C(C)(C)C)cc1Sc1cc(C(C)(C)C)c(O)cc1C	none (no result: Pol eta inh, POLB inh, Pol kappa inh, Pol iota inh)
COc1cccc(N2C(=O)CSC23C(=O)N(CC(=O)Nc2cc(C)ccc2C)c2ccccc23)c1 (centres undefined)	none
Cc1cc(C)nc(NC(=O)c2ccc([N+](=O)[O-])o2)n1	Pol eta inh inconclusive, TDP1 inh inconclusive, Pol iota inh 70.8µM
O=C(Cn1cc(COc2ccc(Br)cc2[N+](=O)[O-])nn1)c1ccc(O)cc1	Pol iota inh 4.5µM (no result: POLB inh, TDP1 inh)
CCN(CC)c1ccc(N=Cc2ccc([N+](=O)[O-])o2)cc1	Pol eta inh inconclusive, POLB inh inconclusive, Pol kappa inh inconclusive, Pol iota inh 16µM
O=C(CNC(=O)c1cccc(-n2cccc2)c1)Nc1ccccc1Br	Pol eta inh 31.6µM (no result: POLB inh, Pol kappa inh, TDP1 inh, Pol iota inh)
CC1(OC(=O)c2ccco2)C(=O)C=C2C=C(C3CC3)OC=C2C1=O (centres undefined)	Pol eta inh 45µM, Pol kappa inh 79µM, Pol iota inh inconclusive (no result: POLB inh)
